Data on 94 compounds can be found in PubChem BioAssay AID1117267 (The Scripps Research Institute Molecular Screening Center, 2014).

The whole screen tested about 92,000 compounds, of which about 1,200 (1.3%) were called active. This excerpt belongs to a sample that is enriched for actives. A number with no mark means an inactive call.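 How the source made its calls: active means activation above the mean of all tested compounds plus 3 SD (cut at about 9.5% in these data); inactive means the rest.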

A short description of the experiment: TTR transcription activators in neuroblastoma reporter cells, primary screen, cell-based, luminescence, SH-SY5Y, TTR promoter Gaussia luciferase (AID 1117267).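 Further: cells exposed to compounds for one day before reading; 0% = median of all test compound wells on the plate.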 The note with it: at 16.7 µM, active compounds read high, 100% = recombinant luciferase protein wells.
Take `Cc1nc2c(-c3ccc(F)cc3)c(C)nn2c(C)c1CCC(=O)N1CCN(c2ccccn2)CC1`: the activation was 1.67%.
As to `Cc1cccc(N2C(=O)CC(SC(N)=Nc3ccccc3)C2=O)c1` (centres undefined), the activation was 11.1% (active).
Then `COc1ccccc1CNC(=O)C1CCN(S(=O)(=O)c2ccc3c(c2)OCCO3)CC1`, with 0%; and `O=C(c1cc(S(=O)(=O)N2CCOCC2)ccc1Cl)N1CCOCC1`, with 2.72%; and `CCOc1ccc(NC(=O)CSc2nc3ccccc3c(=O)n2Cc2cccs2)cc1`, with 0.62%.
Take `COc1ccc(-c2ccc(Nc3ccc(S(=O)(=O)N4CCCC4)cc3)nn2)cc1OC`: the activation is -5.27%.
As for `Cn1c(=O)c(=O)n(C)c2cc(S(=O)(=O)NCCN3CCN(c4ccccc4F)CC3)ccc21`, the activation is -0.31%.
As to `CCOCC(=O)Nc1sc2c(c1C(=O)OCC)CCCC2`, the activation was 2.19%.
Then `CCCCOCCCNC(=O)C[C@H]1C[C@@]2(C(=O)OC)C(=C[C@H](C(C)(C)C)O[C@@H]2C)N(CCc2ccc(OC)c(OC)c2)C1=O`, with 14.6% (active).
Consider `CN(C)CCNC(=O)Cc1ccc([N+](=O)[O-])cc1`, for which the activation was 0.61%.
In the case of `CCOC(=O)c1c(C)oc2ccc(OCC(=O)N(CC)CC)cc12` it was 0.72%; in that of `COc1ccc(NC(=O)CCNC(=O)Cn2cnc3sc4c(c3c2=O)CCCC4)cc1OC`, -1.59%.
In the case of `CCOc1ccc(-c2cc(C(=O)N/N=C/c3ccc(O)cc3)c3ccccc3n2)cc1` it was -0.07%; in that of `CCc1ccccc1NC(=O)Cc1cn(C)c2ccccc12`, 4%.
In the case of `Cc1cccc(OCCCC(=O)Nc2ccc(S(=O)(=O)N3CCCC3)cc2)c1` it was -3.27%.
`CN(C)c1ccc(NC(=O)CN2C3CCCC2CC(NC(=O)c2ccccc2)C3)cc1` (centres undefined): the activation is -2.32%.
In the case of `COc1cccc(-c2cnc(C(O)c3ccccc3OC)[nH]2)c1` (centres undefined) it was 9.73% (active).
In the case of `Cc1ccc(-n2c(SCC(=O)Nc3ccc4c(c3)OCO4)nnc2-c2ccccn2)cc1` it was -2.71%; in that of `CCOC(=O)c1c(NC(=S)Nc2ccccc2C)sc2c1CCC2`, 1.24%; in that of `O=C1CCN(Cc2ccc([N+](=O)[O-])cc2)CCN1[C@H](CO)Cc1ccccc1`, -6.98%.
Regarding `CSCCC(NC(N)=O)C(=O)N(C)CC(=O)Nc1ccc(C)cc1` (centres undefined), the activation was 22.6% (active).
Then `O=C1CC(c2ccc3c(c2)OCO3)N=C2N(CC3CC3)C/C(=C/c3ccccc3)N12` (centres undefined), with -0.26%; and `O=S(=O)(NCc1ccccc1Br)c1ccccc1Br`, with 14% (active).
Then `COC(=O)[C@]12C[C@H](CC(=O)NCc3cccs3)C(=O)N(CCc3ccc(OC)c(OC)c3)C1=C[C@H](C(C)C)O[C@@H]2C1CC1`, with -0.36%.
Regarding `COc1ccc(CN2CN(C3CCCC3)CSC2=S)cc1`, the activation is -1.82%.
In the case of `O=C(CCC(=O)c1cccs1)NC1CCCCCC1` it was -2.1%; in that of `Cc1ccc(CN2CCCOCCS2(=O)=O)cc1`, 11.7% (active).
Then `CC1=C(C(=O)N2CCOCC2)CC(CC(=O)NCc2cccc3ccccc23)C(=O)N1CCC1=CCCCC1` (centres undefined), with 3.82%.
In the case of `Cc1nc(Nc2ccc3c(c2)OCCO3)c2nnn(Cc3ccccc3Cl)c2n1`, the activation is 11.8% (active).
Then `COC(=O)c1sc(N)c(C(=O)OC)c1COC(=O)CNS(=O)(=O)c1ccc(C)cc1`, with -1.81%; and `COc1ccc(CCOC(=O)CNC(=O)c2ccc(Cl)cc2Cl)cc1`, with -0.5%.
Turning to `Cc1c(C#N)c(NC(=O)c2ccccc2)n(Cc2ccccc2)c1C`, the activation is 10.7% (active).
In the case of `CCOc1c(OC)cccc1C(=O)NCC1(c2ccccc2)CCCC1` it was -2%.
In the case of `CCN(C(=O)CN1C(=O)/C(=C/c2ccc(F)cc2)SC1=S)C1CCS(=O)(=O)C1` (centres undefined) it was 1.08%; in that of `O=C(Nc1cccc(O)c1)c1ccc(C(=O)c2ccccc2)o1`, 15.8% (active).
With `COc1ccc(-n2ncc3c2CC(C)(C)CC3NC(=O)CCc2c(C)noc2C)cc1` (centres undefined), the activation was -1.69%.
Then `COc1cc(N2C(=O)CC3(CCCC3)CC2=O)cc(OC)c1OC`, with 11.7% (active); and `CCOC(=O)c1c(C)oc2cc(Sc3ccccc3)c(O)c(O)c12`, with -2.74%; and `O=C(COc1ccc(Cl)cc1Cl)NCCCNC(=O)c1cnccn1`, with 1.09%.
Then `O=S(=O)(Cc1ccccc1)c1nc2ccccc2n1Cc1ccccn1`, with -0.52%.
Then `O=S(=O)(NCCCN1CCOCC1)c1ccc(F)c(Cl)c1`, with 14.3% (active).
As for `COc1ccc(S(=O)(=O)Nc2ccc(S(=O)(=O)N3CCCCC3)cc2)cc1OC`, the activation was -1.7%.
With `C[C@H](NC(=O)C1CCN(S(=O)(=O)c2ccccc2)CC1)C(=O)NCc1ccccc1`, the activation is 10.2% (active).
In the case of `O=C(c1cccc(S(=O)(=O)N2CCCCCC2)c1)N1CCN(Cc2ccccc2)CC1` it was -0.07%.
Then `COc1ccc(C(=O)C(C)OC(=O)c2cccc(S(=O)(=O)Nc3c(C)n(C)n(-c4ccccc4)c3=O)c2)cc1` (centres undefined), with 0.13%; and `Cc1ccc(C(=O)NCCNC(=O)c2cnccn2)cc1`, with -0.47%; and `CCOC(=O)C1=C(O)CSC1=Nc1cccc(Cl)c1`, with -2.26%.
In the case of `COc1ccc(Cn2cc(COC(=O)N(C)Cc3ccccc3)nn2)cc1` it was 0.33%.
Turning to `C=CCN1C(=O)C2(OCCCO2)c2cccc(Cl)c21`, the activation was 0.94%.
Then `COC(=O)COc1ccc2oc(=O)cc(C)c2c1`, with -3.29%.
Then `N#Cc1ccc(CSc2nnc3ccccn23)cc1`, with -0.39%; and `O=C(CN1C(=O)CC(c2ccccc2)S(=O)(=O)c2ccccc21)NC1CCCC1` (centres undefined), with 4.27%; and `C=C(C)CNC(=S)N/N=C/c1ccccc1OCC(=O)O`, with 8.68%.
Then `O=C1CC(N2CCN(c3ccc(F)cc3)CC2)C(=O)N1c1ccccc1` (centres undefined), with 0.86%; and `O=C1CN(C(=O)COC(=O)C2CC(=O)N(Cc3ccco3)C2)c2ccccc2N1` (centres undefined), with 12.4% (active); and `Cc1ccc2c(c1)N(CC(=O)N1CCCc3ccccc31)C(=O)C(C)O2` (centres undefined), with -0.78%.
As for `O=C(CCc1nnc(CCCCc2ccccc2)o1)NC(c1cccnc1)C(F)(F)F` (centres undefined), the activation was -0.47%.
`O=C1c2cccc(OCC(=O)N3N=C(c4cccs4)CC3c3ccc(F)cc3)c2CCN1Cc1ccccc1` (centres undefined): the activation was 11.2% (active).
Then `O=C(CSc1nc2cccc(F)c2c(=O)n1-c1ccccc1)Nc1ccc2c(c1)CCC2`, with -1.17%; and `CCOC(=O)c1cc(C(=O)Nc2ccc(S(=O)(=O)Nc3ccc(OC)cc3)cc2)nn1C`, with -1.23%.
Then `CSCCC(c1nnnn1Cc1ccccc1)N1CCN(C/C=C/c2ccccc2)CC1` (centres undefined), with -2.08%; and `O=C1CC(Sc2ncn[nH]2)C(=O)N1c1ccccc1` (centres undefined), with -1.83%.
Take `Cc1cc(C)c(C#N)c(N2CCC(C(N)=O)CC2)n1`: the activation was 14.3% (active).
Then `O=C(COC(=O)c1ccc2ncsc2c1)Nc1ccc(Cl)cc1`, with 1.52%; and `Brc1ccc(-c2csc(N/N=C/c3cccnc3)n2)cc1`, with -4.96%.
In the case of `Cc1cccc(C)c1NC(=O)CN1CCN(c2ccc(F)cc2)CC1` it was 1.02%; in that of `COc1cc(NS(=O)(=O)c2ccc(NC(=O)c3ccc([N+](=O)[O-])cc3)cc2)ncn1`, -0.02%; in that of `O=C(NC1CCCC1)C1c2ccccc2OCC(=O)N1CC(F)(F)F` (centres undefined), -1.49%.
Then `Cc1cccc(C)c1NC(=O)CN1C(=O)C(C)Oc2ccccc21` (centres undefined), with 15.3% (active); and `Cc1cc(C)c(C#N)c(SCc2ccccc2C(=O)O)n1`, with 5.37%; and `COc1cc(NC(=S)N2CCCC(C)C2)cc(OC)c1OC` (centres undefined), with 4.11%.
For the compound `CCN([C@H](CO)C(C)C)S(=O)(=O)c1ccccc1Br`, the activation was 3.03%.
Then `COc1ccccc1N1CCN(c2nc(C)cc(=O)[nH]2)CC1`, with -0.14%; and `Cc1ccc(C(=O)COC(=O)CCCC(=O)NC2CCCCC2)cc1[N+](=O)[O-]`, with -0.69%.
In the case of `Cc1ccc(-c2cc(C(F)(F)F)n3ncc(C(=O)N4CCCCC4c4cccnc4)c3n2)cc1` (centres undefined) it was 0.13%.
As to `COC(=O)C1CCN(C(=O)c2ccc3oc(Cc4ccc(Cl)cc4)nc3c2)CC1`, the activation is -1.37%.
Then `N#Cc1c(N2CCCCC2)nc(N)c2c(N)nc(SCC(=O)O)cc12`, with 0.31%; and `COC(=O)C[C@@H]1C=C[C@@H](NS(=O)(=O)c2cccc(OC)c2)[C@@H](CO)O1`, with 2.56%; and `COc1ccc(NC(=O)CCC(=O)N2CCN(S(=O)(=O)c3ccc(C)cc3)CC2)c(OC)c1`, with 2.84%.
In the case of `Cc1cccc(NC(=O)Nc2nnc(-c3ccccc3)o2)c1` it was -2.14%; in that of `COc1ccccc1N1CCN(Cc2cc(OC)c3c(c2)OCO3)CC1`, 16.9% (active); in that of `C/C(=C\C(=O)c1ccccc1)Nc1cccc(O)c1`, -1.23%.
For the compound `Cc1cn(C2CC(O)C(CO)O2)c(=O)n(CCCc2ccccc2)c1=O` (centres undefined), the activation was 1.94%.
Then `Cc1noc(C)c1S(=O)(=O)NCCc1ccc(S(N)(=O)=O)cc1`, with 13.7% (active); and `CC(=O)NC1(c2ccc(F)cc2)CCN(C(=O)c2c(F)cccc2F)CC1`, with 0.91%.
In the case of `COc1ccc(-c2cc(C(=O)N/N=C/c3cccnc3)c3ccccc3n2)c(OC)c1` it was -1.67%.
In the case of `COc1cc(C(=O)NNC(=O)CN2C(=O)NC3(CCCC3)C2=O)cc(OC)c1OC` it was -1.23%.
As for `Brc1ccc(/C=N/N2CCN(C3c4ccccc4-c4ccccc43)CC2)s1`, the activation was 19.4% (active).
In the case of `CCCOC1CCCN(Cc2cn(C)nc2-c2ccccc2F)C1` (centres undefined) it was 0.85%; in that of `COc1cc(/C=N/N2CCN(c3ccccc3)CC2)ccc1OC(C)=O`, 1.16%.
In the case of `O=C(CCC(=O)c1cccs1)Nc1nc2ccccc2s1` it was 0.06%; in that of `O=C(CCc1n[nH]c(=O)[nH]c1=O)N/N=C/c1ccc(Br)o1`, 3.17%; in that of `COc1ccc(-c2cc3ccc(OCc4nn[nH]n4)cc3oc2=O)cc1`, 0.67%.
In the case of `C=C1C(C(C)C)N(C)C2=NC(c3ccccc3)CC(=O)N12` (centres undefined) it was 11.5% (active).
